The values that follow come from PubChem BioAssay (NCATS).

Unmarked numbers belong to inactive results. Records with an inconclusive call do not appear. Activity calls are given as the source filed them. Unless noted, calls follow the shape of the dose curve; as a rule, active = well fitted curve in the direction sought with a large enough effect; inconclusive = small, poorly fitted or top-dose-only effect, or another doubt; inactive = no such curve, though single readings can be large; an effect the other way counts as inactive or inconclusive.

The nature of test [1]: qHTS of Nrf2 Activators: LOPAC Validation (AID 624149). Also: 0% is about no effect. In a few lines: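 AREc32 cells carrying an ARE-driven firefly luciferase were grown overnight in OPTI-MEM with 5% FBS, then exposed to compounds for 24 hr at 37 deg C. Luciferase signal was read after 30 min with Steady-Glo at RT.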
(Quantitative high-throughput screening tests each substance at several concentrations.)

A short description of test [2]: HTS Assay for Allosteric Antagonists of the Human D2 Dopamine Receptor: Hit Validation in HTRF (AID 624455).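 Also: stable D1 dopamine receptor cell line scored for blocking the D1 response; % is scaled to controls: 0 for no effect and ±100 for the full control effect.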 In a few lines: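 Hits were examined in an HTRF assay using cells stably expressing the D1 dopamine receptor, scoring inhibition of the D1-mediated response. The preceding primary screen tracked calcium flux after an EC80 dopamine addition in force-coupled, inducible Hek293 Trex D2 cells.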
(In general: TR-FRET usually uses a lanthanide donor and a delayed reading to cut background.)

Test [3] has as its target Arylsulfatase A (Homo sapiens) (UniProt P15289). In words: qHTS screen for enhancers of Arylsulfatase A (ASA1): LOPAC Validation Assay (AID 720538). Also: potency is read from the fitted curve at half-maximal effect. Summed up: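 SV40-transformed skin fibroblasts from an MLD patient (ASA-I179S) were treated with compounds for 48h at 37 degree C, then lysed with 0.5mM pNCS final substrate for 14h at room temperature; NaOH stop, fluorescence read (Ex=525 nm; Em=598 nm).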

Test [4] is described as follows: qHTS for compounds that reverse cellular toxicity of Amyloid beta (A-beta) peptide in yeast: LOPAC Validation Assay (AID 720559).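 Also: plate controls were DMSO for no effect and equimolar ferric chloride plus clioquinol rescue for full effect.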 In a few lines: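 Yeast cells expressing toxic A-beta were combined with pinned compounds in growth medium and incubated 48 hr at 30 C. Growth was read as absorbance at 600 nm and normalized to DMSO and to an equimolar FeCl3/clioquinol positive control.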

Test [5] can be described thus: qHTS for Activators of Parkin Expression: LOPAC Validation Assay (FLuc Reporter) (AID 720573;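 also: 0% = DMSO and 100% = positive control compounds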). In a few lines: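 Neuronal cell line stably carrying FLuc/NLuc coincidence reporter under Parkin promoter; cells plated 24 h, then compounds added in 7-point dose response for 24 h at 37 C. FLuc luminescence read; normalized to DMSO and positive control (100%).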
Test [6] addresses T1, Hexokinase-4 (Homo sapiens) + Glucokinase regulatory protein (Homo sapiens) (UniProt P35557+Q14397). In words: qHTS assay for inhibitors of recombinant human GCK-GKRP interaction: Diaphorase-coupled assay (AID 743205). Summed up: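 GST-GCK (10 nM) with FLAG-GKRP (10 nM), 5 mM glucose and 0.4 mM ATP in pH 7.6 Hepes; compounds preincubated 20 min with substrate. G6PDH/diaphorase coupling converts resazurin to resorufin, read kinetically (ex 525/em 590 nm) for 30 min.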

The target of test [7] is T1, Hexokinase-4 (Homo sapiens) + Glucokinase regulatory protein (Homo sapiens). In words: qHTS assay for inhibitors of recombinant human GCK-GKRP interaction: ADP-Glo assay (AID 743206).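 Also: plate controls were DMSO plus enzyme for no effect and no enzyme for full effect.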 In a few lines: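 GST-GCK and FLAG-GKRP (15 nM each in the dispensed mix, with 2 uM S6P) react with 0.4 mM ATP and 5 mM glucose (final) in Hepes pH 7.6 for 60 min at room temperature. ADP is measured by ADP-Glo luminescence.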

The nature of test [8]: Natriuretic polypeptide receptor (hNpr1) antagonism - Pilot counterscreen GloSensor control cell line (AID 1347045; calls by dose curve; also: potency is read from the fitted curve at half-maximal effect). In a few lines: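 HEK293 cells carrying the GloSensor cGMP sensor (GIP/pGS-40F) were loaded with 2% GloSensor reagent for 2 h, exposed to compounds for 30 min, and then stimulated with 50 uM sodium nitroprusside for 20 min at room temperature.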
A general note: The purpose of a counterscreen is to sort out artefacts and off-target activity.

Test [9] addresses Atrial natriuretic peptide receptor 1 (Homo sapiens) (UniProt P16066). In words: Natriuretic polypeptide receptor (hNpr1) antagonism - Pilot screen (AID 1347049; calls by dose curve;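 also: agonist-evoked cGMP luminescence read 20 min after hNppA addition; potency is read from the fitted curve at half-maximal effect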). Summed up: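 Readout is cGMP-driven firefly luciferase luminescence in HEK293 cells carrying hNpr1 and a PDE5-domain GloSensor, read before and 20 min after 0.1 nM hNppA stimulation. Cells had 2% substrate reagent for 2 h and test compound for 30 min.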

Test [10] addresses Atrial natriuretic peptide receptor 2 (Homo sapiens) (UniProt P20594). In words: Natriuretic polypeptide receptor (hNpr2) antagonism - Pilot subtype selectivity assay (AID 1347050; calls by dose curve; also: potency is read from the fitted curve at half-maximal effect). In a few lines: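 Pilot selectivity screen against hNpr2: HEK293 cGMP-sensor cells are treated with LOPAC1280 compounds, then with hNppC peptide at 1 nM final. The cGMP-driven luminescence change over 20 min at room temperature is the read-out.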

For test [11], the target named is T2, Tyrosine-protein phosphatase non-receptor type substrate 1 (Homo sapiens) + Leukocyte surface antigen CD47 (Homo sapiens) (UniProt P78324+Q08722). In words: CD47-SIRPalpha protein protein interaction - LANCE assay qHTS validation (AID 1347057; active = well fitted curve in the direction sought with a large enough effect in the signal ratio, with a control signal flat, not every such curve was filed as active; the % refers to the signal ratio; also: series mostly up to about 38 µM; 0% is about no effect). In a few lines:
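First, His-tagged CD47 and Eu-labelled anti-His antibody met the compound for 30 min; next, site-specifically biotinylated SIRPalpha was added for 30 min; finally streptavidin-APC was added before reading the TR-FRET ratio.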

The target of test [12] is T2, Tyrosine-protein phosphatase non-receptor type substrate 1 (Homo sapiens) + Leukocyte surface antigen CD47 (Homo sapiens). In words: CD47-SIRPalpha protein protein interaction - HTRF assay qHTS validation (AID 1347058; active = well fitted curve in the direction sought with a large enough effect in the signal ratio, not every such curve was filed as active; the % refers to the signal ratio;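 also: recombinant soluble extracellular CD47 with His tag and biotinylated SIRPalpha domains; series mostly up to about 38 µM; 0% is about no effect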). In a few lines: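 TR-FRET read (Ch1/Ch2 ratio) of soluble extracellular CD47 and Avi-biotinylated SIRPalpha domains in PBS pH 7.4 with 0.05% IGEPAL; 7-point compound titration. Sequential 30 min room-temperature steps; non-biotinylated SIRPalpha as control inhibitor.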

For test [13] the target is unchanged. In words: CD47-SIRPalpha protein protein interaction - Alpha assay qHTS validation (AID 1347059). Summed up:
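Binding is measured by AlphaScreen proximity: Ni-NTA acceptor beads capture His-CD47, streptavidin donor beads capture biotin-SIRPalpha. Each of three additions (SIRPalpha with compound, CD47, beads) incubates 30 min at room temperature protected from light.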

Test [14] deals with Parathyroid hormone/parathyroid hormone-related peptide receptor (Homo sapiens) (UniProt Q03431). In words: qHTS for PTHR1 Agonists: Optimization Screen against the NCGC LOPAC library (AID 1347079).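 Also: GloSensor cAMP luminescence in HEK-293 GP2 cells expressing human PTHR1 with IBMX; 0% is about no effect.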 In a few lines: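 Compounds were tested across a qHTS titration. PTHR1-expressing GP2 cells report cAMP rises via GloSensor luminescence after 1 hr compound exposure at 37C with IBMX present.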

The target of test [15] is Lysine-specific demethylase 5B (Homo sapiens) (UniProt Q9UGL1). In words: Optimization screen for KDM5B Histone Demethylases FDH coupled qHTS against the LOPAC library (AID 1347166). Also: 0% is about no effect. In a few lines:
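KDM5BDeltaAP (200nM final) preincubated 10 min with compound, then 12.5uM H3K4Me3, 25uM a-ketoglutarate, ascorbate, Fe(II), NAD+ and FDH added; 50mM HEPES pH 7.5, 0.01% Tween-20. NADH fluorescence (340/450 nm) change over 30 min, room temperature.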

A short description of test [16]: qHTS for inhibitors of adenylyl cyclases using a fission yeast platform: a pilot screen against the NCATS LOPAC library (AID 1347410).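 Also: plate controls were DMSO vehicle for no effect and DPI positive control for full effect.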 Summed up:
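S. pombe CHP2027 (AC9-GNAS-PDE4D2) carrying a PKA-repressed fbp1-GFP reporter was exposed to LOPAC compounds (final up to 57 µM) for 18 h at 30C in the dark, in EMM with histidine, lysine and uracil; GFP gain-of-signal read by laser scanning cytometry.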

Test [17] in a line: Validation qHTS assay for inhibitors of Activation Induced Cytidine Deaminase (AID): UDG Counterscreen signal (AID 1347427). Also: 0% is about no effect. Summed up: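 Counterscreen read of UDG activity (2 U/mL, 4/3x) in the FRET deamination format with AID (1 uM, 4/3x), DJC20/DJC23 substrates (250 nM, 4x), 4 h at room temperature. NaOH stop, fluorescence at 560 ex/665 em.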
Test [18] concerns the target Single-stranded DNA cytosine deaminase (Homo sapiens) (UniProt Q9GZX7). In words: Validation qHTS assay for inhibitors of Activation Induced Cytidine Deaminase (AID): AID signal (AID 1347429). Also: % is scaled to controls: 0 for no effect and ±100 for the full control effect. Summed up:
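AID and UDG were combined and compounds added at final up to 114 uM, then DJC20/DJC23 FRET substrate was added for 4 hr at room temperature. NaOH was then added for 30 min before fluorescence was read at 540/590 nm.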

Test [19] can be described thus: Primary qHTS for inhibitors of La Crosse Virus (LACV) - induced cell death in SH-SY5Y cells (AID 1508616).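 Also: top concentration of the series differs between compounds; 0% = infected DMSO wells and 100% = uninfected DMSO wells; higher means more rescue of cells from virus-induced death.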 Summed up: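 Luminescent ATP readout (ATPLite 1step, 5 min room temperature) measured rescue from LACV-induced death after 6 days of infection at 0.01 MOI; normalized to infected DMSO wells and uninfected DMSO wells.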
The nature of test [20]: Cell Viability qHTS for small molecule stabilizers of the endoplasmic reticulum resident proteome (AID 1508629).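 Also: human SH-SY5Y neuroblastoma cells carrying the GLuc-SERCaMP reporter; compound exposure about 46 h in total before the viability read; % is scaled to controls: 0 for no effect and ±100 for the full control effect.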 Conditions: cell viability counter-screen, 100 nM thapsigargin for final 4 h.
For another test, the target named is Papain (Carica papaya) (UniProt P00784). In words: Primary qHTS assay for inhibitors of the protease papain (AID 1645873).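 Also: papain turnover of Z-FR-AMC read as the AMC fluorescence gain over 10 min; series mostly up to about 50 µM; % is scaled to controls: 0 for no effect and ±100 for the full control effect.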
Sequence of Papain (Carica papaya) (P00784 whole entry, looked up): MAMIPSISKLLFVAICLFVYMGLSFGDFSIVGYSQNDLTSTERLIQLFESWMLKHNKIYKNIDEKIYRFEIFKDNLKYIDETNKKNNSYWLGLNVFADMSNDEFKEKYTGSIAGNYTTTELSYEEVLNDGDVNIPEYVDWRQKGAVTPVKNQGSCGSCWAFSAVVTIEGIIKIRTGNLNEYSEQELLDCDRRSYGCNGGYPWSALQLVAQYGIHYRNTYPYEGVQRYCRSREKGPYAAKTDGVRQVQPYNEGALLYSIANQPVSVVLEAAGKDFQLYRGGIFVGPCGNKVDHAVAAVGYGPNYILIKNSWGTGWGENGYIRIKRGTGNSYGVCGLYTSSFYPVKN
Test [21] deals with Metallo-beta-lactamase type 2 (Klebsiella pneumoniae) (UniProt C7C422). In words: qHTS to identify inhibitors of the New Delhi Metallo-beta-lactamase (NDM): assay validation screen against the NCATS LOPAC Collection (AID 1794843). In a few lines: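 NDM-1 at 2 nM final in 50 mM HEPES pH 7.0 with 1 uM ZnSO4 and 0.01% Tween20 was preincubated with library compounds in DMSO. Nitrocefin (50 uM stock) was then added, and absorbance at 485 nm was read at the kinetic plateau.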

For test [22], the target named is Glutathione peroxidase 1 (Homo sapiens) (UniProt P07203). In words: Primary qHTS Assay for Inhibitors of Recombinant Selenoprotein Glutathione Peroxidase 1 (GPX1) (AID 1845191). Also: nearly all actives have a fitted effect of over 65% in size. In a few lines:
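10 nM GPX1 + cpd, 30 min RT; start w/ 1 mM GSH, 0.5 mM cumene hydroperoxide, 0.5 mM NADPH, 100 nM GR, 0.01% BSA; buffer 50 mM Tris-HCl pH 7.5, 2 mM EDTA, 150 mM NaCl; Fl 340/450, 0 & 15 min.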

Test [23] concerns the target Phospholipid hydroperoxide glutathione peroxidase GPX4 (Homo sapiens) (UniProt P36969). In words: Primary qHTS Assay for Inhibitors of Recombinant Selenoprotein Glutathione Peroxidase 4 (GPX4) (AID 1845192). Also: nearly all actives have a fitted effect of over 65% in size. Conditions: outcome: dose series up to 50 µM unless noted. Summed up: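 NADPH consumption, followed by fluorescence at 340/450 nm between 0 and 15 min, reports GPX4 activity via coupled glutathione reductase (100 nM). Enzyme 200 nM was pre-exposed to compound 30 min; 0.5 mM cumene hydroperoxide and 1 mM GSH served as substrates.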

T2 sequence (P78324 whole entry, looked up): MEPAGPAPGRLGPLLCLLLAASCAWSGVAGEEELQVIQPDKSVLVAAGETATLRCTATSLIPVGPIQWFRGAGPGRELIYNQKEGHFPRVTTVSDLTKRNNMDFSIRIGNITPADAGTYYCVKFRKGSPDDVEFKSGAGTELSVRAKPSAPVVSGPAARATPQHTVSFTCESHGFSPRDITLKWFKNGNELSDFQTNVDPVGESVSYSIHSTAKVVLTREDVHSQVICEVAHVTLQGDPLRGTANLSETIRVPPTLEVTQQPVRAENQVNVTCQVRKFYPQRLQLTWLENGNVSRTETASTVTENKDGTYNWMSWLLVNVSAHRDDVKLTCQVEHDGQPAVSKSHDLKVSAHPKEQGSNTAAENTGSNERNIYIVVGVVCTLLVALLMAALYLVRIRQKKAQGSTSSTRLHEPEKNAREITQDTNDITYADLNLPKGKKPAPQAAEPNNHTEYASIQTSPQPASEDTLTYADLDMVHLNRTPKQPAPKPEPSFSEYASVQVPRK
T2 sequence (Q08722 whole entry, looked up): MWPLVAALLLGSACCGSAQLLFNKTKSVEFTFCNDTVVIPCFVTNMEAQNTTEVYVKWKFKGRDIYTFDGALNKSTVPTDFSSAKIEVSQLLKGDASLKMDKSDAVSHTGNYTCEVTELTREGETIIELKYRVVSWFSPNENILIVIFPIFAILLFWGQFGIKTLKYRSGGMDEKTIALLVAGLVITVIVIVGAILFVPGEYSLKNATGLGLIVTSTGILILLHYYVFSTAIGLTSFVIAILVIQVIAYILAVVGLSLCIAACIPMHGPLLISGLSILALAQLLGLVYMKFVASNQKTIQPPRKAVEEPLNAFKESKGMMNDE
T1 sequence (P35557 whole entry, looked up): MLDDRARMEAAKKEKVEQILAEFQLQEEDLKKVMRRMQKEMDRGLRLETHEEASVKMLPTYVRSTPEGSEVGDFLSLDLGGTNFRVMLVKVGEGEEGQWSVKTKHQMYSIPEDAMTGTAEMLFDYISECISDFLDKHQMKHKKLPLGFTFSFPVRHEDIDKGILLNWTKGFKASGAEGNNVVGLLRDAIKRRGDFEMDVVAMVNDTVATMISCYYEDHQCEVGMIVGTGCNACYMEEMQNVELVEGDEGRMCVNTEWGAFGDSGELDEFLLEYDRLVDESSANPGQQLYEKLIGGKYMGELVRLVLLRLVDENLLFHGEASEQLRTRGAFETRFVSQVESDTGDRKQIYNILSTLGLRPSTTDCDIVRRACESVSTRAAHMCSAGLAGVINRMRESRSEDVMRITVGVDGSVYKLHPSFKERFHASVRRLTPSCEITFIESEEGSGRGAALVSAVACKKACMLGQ
T1 sequence (Q14397 whole entry, looked up): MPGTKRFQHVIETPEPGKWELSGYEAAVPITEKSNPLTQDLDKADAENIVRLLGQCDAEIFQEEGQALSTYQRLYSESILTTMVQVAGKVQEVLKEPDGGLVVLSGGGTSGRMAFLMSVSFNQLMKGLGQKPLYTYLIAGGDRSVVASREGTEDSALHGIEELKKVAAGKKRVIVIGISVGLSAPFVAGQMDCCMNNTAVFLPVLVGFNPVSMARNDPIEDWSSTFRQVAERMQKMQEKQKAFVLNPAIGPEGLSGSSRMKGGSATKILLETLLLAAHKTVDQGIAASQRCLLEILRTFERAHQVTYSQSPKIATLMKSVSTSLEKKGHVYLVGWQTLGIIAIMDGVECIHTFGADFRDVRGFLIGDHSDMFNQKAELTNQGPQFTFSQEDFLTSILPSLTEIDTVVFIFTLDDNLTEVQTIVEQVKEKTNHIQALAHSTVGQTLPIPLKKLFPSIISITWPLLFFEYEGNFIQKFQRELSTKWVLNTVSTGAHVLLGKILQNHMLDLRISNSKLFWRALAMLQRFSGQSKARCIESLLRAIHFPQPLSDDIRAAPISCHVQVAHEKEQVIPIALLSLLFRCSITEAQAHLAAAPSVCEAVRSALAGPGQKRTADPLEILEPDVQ
Sequence of Atrial natriuretic peptide receptor 2 (Homo sapiens) (P20594 whole entry, looked up): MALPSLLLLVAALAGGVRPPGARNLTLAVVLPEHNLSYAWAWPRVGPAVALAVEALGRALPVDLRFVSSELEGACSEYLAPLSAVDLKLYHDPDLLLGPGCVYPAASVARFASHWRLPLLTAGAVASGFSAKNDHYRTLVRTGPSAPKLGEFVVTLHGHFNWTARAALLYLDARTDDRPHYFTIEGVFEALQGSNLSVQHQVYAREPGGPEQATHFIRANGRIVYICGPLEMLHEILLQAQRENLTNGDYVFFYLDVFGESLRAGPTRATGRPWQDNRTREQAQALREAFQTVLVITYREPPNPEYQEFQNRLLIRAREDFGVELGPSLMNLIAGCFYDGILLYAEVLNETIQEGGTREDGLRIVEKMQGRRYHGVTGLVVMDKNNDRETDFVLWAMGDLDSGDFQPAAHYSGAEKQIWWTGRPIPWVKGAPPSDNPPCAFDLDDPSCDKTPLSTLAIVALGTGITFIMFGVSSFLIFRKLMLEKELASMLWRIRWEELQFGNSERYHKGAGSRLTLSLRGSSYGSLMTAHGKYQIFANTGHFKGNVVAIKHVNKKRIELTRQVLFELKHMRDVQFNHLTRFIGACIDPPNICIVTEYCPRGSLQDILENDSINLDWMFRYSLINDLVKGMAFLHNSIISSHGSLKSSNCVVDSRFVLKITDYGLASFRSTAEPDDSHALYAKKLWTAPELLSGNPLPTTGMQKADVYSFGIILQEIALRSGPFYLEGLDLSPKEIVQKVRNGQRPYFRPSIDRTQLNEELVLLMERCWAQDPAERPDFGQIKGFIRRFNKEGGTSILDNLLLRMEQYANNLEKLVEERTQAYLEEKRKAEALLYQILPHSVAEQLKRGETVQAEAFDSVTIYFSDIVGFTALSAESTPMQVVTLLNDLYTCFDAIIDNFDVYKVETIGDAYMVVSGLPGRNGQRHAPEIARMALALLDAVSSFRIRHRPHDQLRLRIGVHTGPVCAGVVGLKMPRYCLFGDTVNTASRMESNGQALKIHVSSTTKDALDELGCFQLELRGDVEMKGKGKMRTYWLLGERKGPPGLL
Sequence of Single-stranded DNA cytosine deaminase (Homo sapiens) (Q9GZX7 whole entry, looked up): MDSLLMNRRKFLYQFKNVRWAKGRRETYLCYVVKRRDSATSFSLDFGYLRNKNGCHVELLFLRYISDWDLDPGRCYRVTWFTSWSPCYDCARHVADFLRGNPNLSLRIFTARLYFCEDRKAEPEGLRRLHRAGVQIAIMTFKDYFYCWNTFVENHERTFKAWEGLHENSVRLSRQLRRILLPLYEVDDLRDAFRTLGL
Sequence of Lysine-specific demethylase 5B (Homo sapiens) (Q9UGL1 whole entry, looked up): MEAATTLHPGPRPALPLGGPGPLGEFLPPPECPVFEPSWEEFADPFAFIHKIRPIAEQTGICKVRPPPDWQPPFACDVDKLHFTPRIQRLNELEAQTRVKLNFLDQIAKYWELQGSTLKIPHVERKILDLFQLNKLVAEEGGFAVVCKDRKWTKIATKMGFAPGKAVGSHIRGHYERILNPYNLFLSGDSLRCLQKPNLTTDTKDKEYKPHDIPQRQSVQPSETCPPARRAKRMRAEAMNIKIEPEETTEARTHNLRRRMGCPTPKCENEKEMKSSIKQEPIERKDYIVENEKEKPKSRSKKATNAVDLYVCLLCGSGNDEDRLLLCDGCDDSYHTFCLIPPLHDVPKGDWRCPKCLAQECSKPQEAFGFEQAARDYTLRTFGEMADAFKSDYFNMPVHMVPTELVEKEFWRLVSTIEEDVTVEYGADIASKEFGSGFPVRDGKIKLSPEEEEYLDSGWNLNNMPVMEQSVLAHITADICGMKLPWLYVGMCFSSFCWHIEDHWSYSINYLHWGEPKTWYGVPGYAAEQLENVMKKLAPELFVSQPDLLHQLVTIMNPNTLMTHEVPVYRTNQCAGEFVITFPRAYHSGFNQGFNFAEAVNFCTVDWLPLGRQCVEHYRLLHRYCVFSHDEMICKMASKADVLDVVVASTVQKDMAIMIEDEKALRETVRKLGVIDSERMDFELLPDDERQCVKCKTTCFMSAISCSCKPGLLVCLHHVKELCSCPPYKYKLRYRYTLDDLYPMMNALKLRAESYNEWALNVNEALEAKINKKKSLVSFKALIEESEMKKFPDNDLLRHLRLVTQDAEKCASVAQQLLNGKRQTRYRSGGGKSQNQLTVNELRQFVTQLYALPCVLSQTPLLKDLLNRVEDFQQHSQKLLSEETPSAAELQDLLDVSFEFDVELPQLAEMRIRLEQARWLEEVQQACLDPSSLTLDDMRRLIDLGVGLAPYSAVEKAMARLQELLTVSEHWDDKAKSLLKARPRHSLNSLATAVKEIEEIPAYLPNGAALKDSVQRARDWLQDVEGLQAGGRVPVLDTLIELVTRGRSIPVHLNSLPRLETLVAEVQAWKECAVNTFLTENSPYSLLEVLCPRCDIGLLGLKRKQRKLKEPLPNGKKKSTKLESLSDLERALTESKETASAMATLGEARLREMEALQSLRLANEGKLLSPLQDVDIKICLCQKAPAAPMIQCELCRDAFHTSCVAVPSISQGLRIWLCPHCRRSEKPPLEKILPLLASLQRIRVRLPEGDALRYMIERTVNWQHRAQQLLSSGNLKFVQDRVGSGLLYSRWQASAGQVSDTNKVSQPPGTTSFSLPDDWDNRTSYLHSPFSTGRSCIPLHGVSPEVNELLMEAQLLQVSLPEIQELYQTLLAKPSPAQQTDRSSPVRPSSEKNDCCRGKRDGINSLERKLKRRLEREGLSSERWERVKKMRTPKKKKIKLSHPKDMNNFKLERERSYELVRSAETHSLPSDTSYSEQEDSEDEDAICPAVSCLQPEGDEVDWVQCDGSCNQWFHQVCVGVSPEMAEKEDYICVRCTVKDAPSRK

On to `O=C1c2ccccc2C(=O)c2c(NCCc3ccc(O)cc3)ccc(NCCc3ccc(O)cc3)c21`, for which the compound was called inactive in test [1], in test [2], in [4], in test [6], in test [7] and in [11]. For the same compound, the result in test [12], in test [14], in [15], in test [16], in test [17] and in test [19] was inactive. Also, the Potency in test [3] is 9.53 µM (active); in [8], 11.7 µM (active); in test [9] it was 12 µM (active); in [10] it was 13.1 µM (active); in test [13] it was 1.85 µM (active). Moreover, the Potency entry (in test [5]; in test [18]; in the test with Papain (Carica papaya); in test [21]; in [22]; in test [23]) was “inactive” in each case. The max response in test [20] is -20.2%.
